# In the library only some 0.86% were active in any assay of this set; here they are far more common.
# GLS inhibitor = qHTS for Inhibitors of Glutaminase (GLS) | Glutaminase kidney isoform, mitochondrial (Homo sapiens), O94925 | AID 624170, 2012 | GLS enzymatic activity, qHTS titration | 0.21% of 410,000 active | Potency, µM (highest dose often 45.5 µM), for the others: top-dose activity change, negative = inhibition, usual class: inhibitors
#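 Coupled fluorescence readout: glutamate oxidase/HRP/Amplex Red detect glutamate formed by hKGA from L-glutamine (1 mM solution added). Buffer 45 mM KH2PO4 pH 8.2, 0.02% Tween-20; reads at t0 and 30 min RT.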
# APEX1 inh = qHTS Assay for Inhibitors of the Human Apurinic/apyrimidinic Endonuclease 1 (APE1). Potency, µM (titrated, usually from 65.8 µM), without a hit: at the top dose activity change, negative = inhibition, usual class: inhibitors. 0.35% of 350,000 active. AID 2517, 2012. DNA repair nuclease/redox regulator APEX1 (Homo sapiens), P27695. recombinant APE1, TAMRA/BHQ-2 abasic DNA cleavage fluorescence;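 further: plate controls were vehicle for no effect and reference inhibitor for full effect; nearly all actives have a fitted effect of over 55% in size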
# Target sequence (P27695 whole entry, looked up): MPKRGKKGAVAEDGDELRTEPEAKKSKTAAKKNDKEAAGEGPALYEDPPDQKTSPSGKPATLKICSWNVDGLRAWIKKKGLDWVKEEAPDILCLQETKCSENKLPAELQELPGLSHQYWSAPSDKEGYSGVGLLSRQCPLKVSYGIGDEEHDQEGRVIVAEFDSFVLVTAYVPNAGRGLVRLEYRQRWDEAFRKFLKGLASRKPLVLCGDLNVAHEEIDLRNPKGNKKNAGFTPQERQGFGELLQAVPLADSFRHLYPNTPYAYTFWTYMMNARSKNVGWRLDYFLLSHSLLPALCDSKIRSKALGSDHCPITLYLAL
#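 Substrate: short duplex with […] THF abasic site, 5'-TAMRA and 3'-BHQ-2, 50 nM final. APE1 at 0.75 nM, preincubated 15 min RT with compound. Fluorescence increase from first to third read measured activity.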
# BLM helicase inh = qHTS Assay for Inhibitors of Bloom's syndrome helicase (BLM); RecQ-like DNA helicase BLM (Homo sapiens), P54132; recombinant BLM DNA unwinding, fluorescence dequenching; Potency, µM (doses to about 56.1 µM), for inactives: at the highest dose activity change, negative = inhibition, hits mostly inhibitors; 0.2% of 350,000 active; AID 2528, 2010;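 further: plate controls were vehicle for no effect and no enzyme for full effect; nearly all actives have a fitted effect of over 35% in size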
# RECQ1 inh = qHTS Assay for Inhibitors of RecQ-Like Dna Helicase 1 (RECQ1) | AID 2549, 2010 | Potency, µM (highest dose often 57.3 µM), without a hit: top-dose activity, negative = inhibition, most hits filed as inhibitors | 0.54% of 240,000 active | ATP-dependent DNA helicase Q1 (Homo sapiens), P46063 | RECQ1 DNA unwinding, red fluorescence kinetic read;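 further: plate controls were vehicle for no effect and no enzyme for full effect; nearly all actives have a fitted effect of over 30% in size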
#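 50 nM RECQ1T1 preincubated 15 min with compound in Tris pH 8.0 buffer with MgCl2, DTT, Tween-20 and 2.5 ug/ml poly(dI-dC); started with 200 nM TAMRA/BHQ-2 forked duplex and 2 mM ATP. Unwinding read as fluorescence (525/598 nm), two reads 2 h apart.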
# PGK inhibitor = qHTS Assay to Find Inhibitors of Phosphoglycerate Kinase; Phosphoglycerate kinase, glycosomal (Trypanosoma brucei brucei), P07378; PGK/GAPDH coupled, Kinase-Glo luminescence, 60 min; Potency, µM (series often up to 57.5 µM), without a hit: top-dose activity change, negative = inhibition, most hits filed as inhibitors; 0.043% of 380,000 active; further: nearly all actives have a fitted effect of over 60% in size
#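 Luminescent ATP detection (Kinase-Glo Plus) follows a 60-minute room-temperature incubation, with wells lacking PGK as controls. Buffer: 100 mM TEA (pH 7.6), 5 mM MgCl2, 0.01% Tween-20. Coupling enzyme GAPDH (100 nM final) supplies unstable 1,3-BPG in-well.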
# FEN1 inhibitor = qHTS Assay for the Inhibitors of Human Flap endonuclease 1 (FEN1); P39748; Recombinant FEN1 flap cleavage, fluorescence, 15 min; Potency, µM (series often up to 114 µM), without a hit: at the highest dose activity change, negative = inhibition, most hits filed as inhibitors; 0.35% of 390,000 active; further: nearly all actives have a fitted effect of over 65% in size
# Target sequence (P39748 whole entry, looked up): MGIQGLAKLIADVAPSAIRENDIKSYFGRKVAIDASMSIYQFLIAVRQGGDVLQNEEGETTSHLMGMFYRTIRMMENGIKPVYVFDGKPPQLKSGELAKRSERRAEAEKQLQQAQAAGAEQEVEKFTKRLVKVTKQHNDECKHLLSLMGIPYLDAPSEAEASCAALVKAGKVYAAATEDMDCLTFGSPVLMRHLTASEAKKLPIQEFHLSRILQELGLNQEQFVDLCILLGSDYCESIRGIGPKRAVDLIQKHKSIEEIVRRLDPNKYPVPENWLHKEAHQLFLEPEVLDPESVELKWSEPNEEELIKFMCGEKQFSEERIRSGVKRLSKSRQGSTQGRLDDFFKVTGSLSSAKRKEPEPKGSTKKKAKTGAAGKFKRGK
#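 Read-out was taken twice, immediately and after 15 min, following addition of 50 nM substrate to 10 nM FEN1 that had sat with test compound for 15 min at room temperature. Curves came from a four-parameter Hill model.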
# * marks the source's active call; other numbers are inactive results; i = inactive; ? = inconclusive; . = not tested or not shown; ! = a repeat was not active; [ ] = remark or other dose. The call rests on the fitted dose curve; in most records, active means well fitted curve in the direction sought with a large enough effect; inconclusive means small, poorly fitted or top-dose-only effect, or another doubt; inactive means no such curve, though single readings can be large; an effect the other way counts as inactive or inconclusive. Unless noted, on the % scale 0 is the no-effect control and ±100 the full control effect; potency means the concentration at half of the fitted maximal effect.
SMILES,GLS inhibitor,APEX1 inh,BLM helicase inh,RECQ1 inh,PGK inhibitor,FEN1 inhibitor
O=C(Cn1sc2ccccc2c1=O)Nc1ccccc1,7.1µM*,.,.,.,-1%,.
CC1=NN(c2ccc(C)cc2)C(=O)/C1=C/c1ccc(-c2cc([N+](=O)[O-])ccc2O)o1,-11%,-22%,-21%,.,-2%,-19%
CC(=O)OC1CCC2(C)C(=CCC3C2CCC2(C)C(C(C)=O)CCC32)C1 (stereo unspecified),0%,.,.,.,.,.
COc1ccc([N+](=O)[O-])cc1NC(=O)Nc1ccc(OC)c(OC)c1,4%,3%,32µM*,i,11%,-15%
COc1ccc(C2Nc3ccc(NC(=O)CO)cc3C(=O)N2Cc2cccc(Cl)c2)cc1COc1ccc(NC(C)=O)cc1 (stereo unspecified),.,.,.,.,.,-4%
Ic1ccc(/C=C2\C=Cc3ccccc32)cc1,.,.,.,.,.,-6%
CC1=NN(c2ccccc2)C(=O)/C1=C/c1ccc(-c2ccc(C)c(C(=O)O)c2)o1,-2%,.,.,.,-20%,18µM*
CN(C)/C=C/c1c([N+](=O)[O-])c2ccc(O)cc2n1-c1ccccc1,8.9µM*,9%,-13%,i,-10%,-34%
O=C(Nc1ccncc1)c1cnn2c1NC(=C1CC1)C=C2C(F)F,.,.,.,.,.,2%
O=C(O)c1sc(C(=O)O)c(-c2ccccc2)c1-c1ccccc1,8%,.,.,.,i,.
CC(=O)Nc1ccc(/C=C2\C=Cc3ccccc32)cc1,.,.,.,.,.,0%
O=C(Nc1ccc(Br)cc1)c1cnn2c1NC(=C1CC1)C=C2C(F)F,.,16%,.,.,.,.
CN(CCO)c1ccc(C=NNc2ccc([N+](=O)[O-])cc2S(=O)(=O)Nc2ccccc2C(=O)O)cc1,11µM*,-24%,.,.,-19%,79µM*
Cc1cc(C(=O)NCc2ccco2)c2ccccc2n1,-1%,-5%,-2%,i,-4%,-1%
Cc1cc(C(=O)O)ccc1-c1ccc(/C=C2\SC(=O)N(CC(=O)Nc3ccc4c(c3)OCO4)C2=O)o1,.,6.7µM*,11µM*,.,.,.
COc1ccc(/C=C/C(=O)c2c(O)c(OC)c3occc3c2OC)cc1OC,.,.,.,.,.,2%
COc1ccccc1NS(=O)(=O)c1cc(NC(=O)CNC(=O)c2ccc(C)s2)ccc1Cl,2%,?,-9%,-5%,-2%,45µM*
C=CCN1C(=O)/C(=C2/Sc3ccccc3N2CC)SC1=S,-15%,-18%,0%,.,i,-2%
COc1ccc(C2Nc3ccccc3NC3=C2C(=O)CC(C)(C)C3)cc1O (stereo unspecified),13µM*,-9%,-5%,.,-1%,-4%
CN(C)c1ccc(C=c2c3ccccc3n3c2c2ccccc2[n+]3C)cc1,-11%,.,.,.,-13%,32µM*
c1ccc(-c2nc(-c3cccc4ccccc34)c(NC3CCCCC3)o2)cc1,.,10%,3%,i,.,.
O=C1CC(c2ccco2)CC(O)=C1C=NCC1CCNCC1 (stereo unspecified),-2%,32µM*,-3%,i,i,1%
CCC(=O)Nc1cccc(C2=NOC3(C2)C[C@@H](C(N)=O)N(C(=O)COc2ccc(Cl)cc2)C3)c1 (stereo partly specified),3%,1%,-1%,-12%,-5%,-18%
O=S(=O)(c1ccc(NC(=S)N/N=C/c2ccc(O)c(O)c2)cc1)N1CCOCC1,?,13µM*,-19%,?,-7%,0%
COc1ccc(CCNC(=O)CCCn2nc(C)c3sc4ccccc4c3c2=O)cc1OC,-5%,.,1%,.,i,45µM*
SMILES,GLS inhibitor,APEX1 inh,BLM helicase inh,RECQ1 inh,PGK inhibitor,FEN1 inhibitor
Cc1nnc(SCC(=O)NCc2ccco2)[nH]c1=O,3%,25µM*,10%,-18%,-19%,1%
C[C@@H]1Cc2c(O)c(O)cc(O)c2C(=O)O1,-23%,?,1%,i,-19%,56µM*
CC(=O)Nc1cccc(/C(C)=N/Nc2ccc(S(=O)(=O)Nc3ccccc3C(=O)O)cc2[N+](=O)[O-])c1,?,.,.,.,-14%,79µM*
CCCCCCCCCCCCCCCCCCN(CCCCCCCCCCCCCCCCCC)c1ccc(C=O)cc1,.,.,.,.,.,-1%
CN[C@H](CC(C)C)C(=O)N[C@H]1C(=O)N[C@@H](CC(N)=O)C(=O)N[C@H]2C(=O)N[C@H]3C(=O)N[C@H](C(=O)N[C@@H](C(=O)O)c4cc(O)cc(O)c4-c4cc3ccc4O)[C@H](O)c3ccc(c(Cl)c3)Oc3cc2cc(c3O[C@@H]2O[C@H](CO)[C@@H](O)[C@H](O)[C@H]2O[C@H]2C[C@](C)(N)C(O)[C@H](C)O2)Oc2ccc(cc2Cl)[C@H]1O (stereo partly specified),.,19%[21 µM],.,.,.,.
Cc1ccc(CN(C)c2ccc(N3CCN(C)CC3)cc2)cc1,.,17%,.,.,.,.
N[C@@H](C(=O)N[C@@H]1C(=O)N2C(C(=O)O)=C(Cl)CS[C@H]12)c1ccccc1,11µM*!,-5%,1%,-4%,-9%,-25%
COc1ccc(C(=O)Cc2cc(OC)c(OC)cc2[N+](=O)[O-])c(OC)c1,11µM*,14%,-1%,-9%,-8%,1%
COc1ccccc1NC(=O)Cn1c(O)c(N=NC(=O)c2ccccc2O)c2ccccc21,-2%,0%,18µM*,i,-21%,?
CC(=O)c1sc(C(=O)O)c(-c2ccco2)c1-c1ccco1,20µM*,?,27%,-2%,-27%,?

# High-throughput results as filed in PubChem.
